Compounds without any hit were thinned out: in the full panel of roughly 83,000, 20% have a hit.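 Plates (96-well) were seeded with cells, treated with compound at one concentration, and incubated for 48 hours before percent growth was determined.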 Activity calls are given as the source filed them.
The compounds below were run on MDA-MB-435 melanoma (assay: NCI-60 one-dose screen, 48 h (100 = growth as untreated, 0 = no growth, -100 = all killed)). Settings: 10 µM unless noted.
Method: Growth inhibition of the MDA-MB-435 human Melanoma tumor cell line is measured as a screen for anti-cancer activity. Cells are grown in 96 well plates and exposed to the test compound for 48 hours. Compounds are tested at a single concentration, which is 10^-5 M for most compounds. The reported endpoint is percent growth (GI% or GIPRCNT), where numbers from 0 - 100% represent growth inhibition, and numbers from -100% - 0 represent cell death. For example, a value of 40 represents 60% growth inhibition. A value of 0 means no net growth occurred over the course of the experiment. A value of -40 indicates 40% of cells at the beginning of the experiment died by the end of the experiment. A value of -100 means all cells are dead at the end of the experiment.
NCI-60 Human Tumor Cell Lines Screen was performed using the standard one-dose NCI protocol, which is described in more detail at https://dtp.cancer.gov/discovery_development/nci-60/default.htm.
Compounds with GIPRCNT values below 10 were considered active. Activity score was based on GIPRCNT using the following formula: […]
Score is 0 for GIPRCNT values of 100 or above, 50 for GIPRCNT values of 0, and 100 for GIPRCNT values of -100.

| Structure (SMILES) | growth |
| --- | --- |
| CCCOC(=O)C1(O)CCCC1 | 101% (inactive) |
| O=C(O)c1ccc(-n2c(=O)c3ccccc3c3ccccc3c2=O)cc1 | 103% (inactive) |
| CC1Cc2c(N(C)C)ncnc2N(C)c2ccc(O)cc21 (stereo not given) | 8.93% (active) |
| Nc1nc(-c2cc3ccccc3o2)cc(=O)c(=O)[nH]1 | 105% (inactive) |
| COc1cc(CCn2nnc3c(Nc4ccc(N5CCOCC5)cc4)ncnc32)cc(OC)c1 | 68.2% (inactive) |
| C=CCn1c(C)nc2ccc(Nc3nc(Nc4ccc(F)cc4)nc4ccccc34)cc21 | 57.1% (inactive) |
| C=C1C(=O)O[C@H]2[C@H]1CC/C(COC(=O)NCc1cc(OC)c(OC)c(OC)c1)=C\CC[C@@]1(C)O[C@@H]21 | 62.8% (inactive) |
| O=C1NC(Cc2c[nH]c3ccccc23)C(=O)N1Cc1ccc(Cl)cc1 (stereo not given) | 92.2% (inactive) |
| COc1c(NC[C@H]2OC(O)[C@H](O)[C@@H](O)[C@@H]2O)c(=O)c1=O (stereo not given in full) | 98% (inactive) |
| CCCCCCCN(CCCCCCC)C(=N)c1ccc(OC)c2ccccc12 | -98.7% (active) |
| COc1ccc2c(c1)NC(=O)CN2c1nc(C)nc2ccccc12 | 1.13% (active) |
| CC(C(=O)n1cc(-c2ccccc2)c(-c2ccccc2)c1)c1ccccc1 (stereo not given) | 104% (inactive) |
| CCO/C=N/NC(=O)c1ccncc1 | 110% (inactive) |
| O=C1CCCCN1CCCCC#Cc1ccccc1C#Cc1ccc([N+](=O)[O-])cc1 | 45.5% (inactive) |
| CCn1cc(C(=O)O)c(=O)c2cc(F)c(N3CCN(S(=O)(=O)c4ccc(Cl)cc4Cl)CC3)cc21 | 12.8% (inactive) |
| CCN(CC)CCSc1c2ccc(Cl)cc2nc2ccc(OC)cc12 | 109% (inactive) |
| CCCCC(N)(C(=O)O)C1CCCC1 (stereo not given) | 104% (inactive) |
| CCCC1OC(c2ccc(C(C)C)cc2)OCC1CC (stereo not given) | 105% (inactive) |
| O=C(CNC(=O)c1cccc2ccccc12)Nc1ccccc1Oc1ccccc1 | -5.12% (active) |
| Nc1cccc2c1CN(C1CCC(=O)NC1=O)C2=O (stereo not given) | 101% (inactive) |

| Structure (SMILES) | growth |
| --- | --- |
| COc1cc(C2C3=C(COC3=O)Nc3c2ccc2c3CCCC2)cc2c1OCO2 (stereo not given) | -16.9% (active) |
| Oc1ccc(N=Cc2ccccc2)cc1 | 97.8% (inactive) |
| CCn1c(=O)c2c(=O)c3c4c(oc3oc2c2ccccc21)C(=O)c1ccccc1C4=O | 95.9% (inactive) |
| CCCCC[C@@H]1Cc2cc(O)c(C(=O)O)c3c2[C@H](C[C@@]2(CCCO2)O3)O1 | 97.2% (inactive) |
| COc1cc2nc(N3CCC[C@@H](NC4=CC(=O)c5ccccc5C4=O)C3)nc(N)c2cc1OC | 64.7% (inactive) |
| CCC(c1ccc(OC)cc1)C(CC)c1ccc(O)c(CN2CCCC2)c1 (stereo not given) | -31.6% (active) |
| Clc1ccc2c(c1)NC1(CCSc3ccccc31)n1nccc1-2 (stereo not given) | 110% (inactive) |
| CC(Br)C(Br)c1cc2c(cc1Br)OCO2 (stereo not given) | 97.9% (inactive) |
| C[N+](C)(C)c1ccc(CC2c3ccccc3-c3ccccc32)cc1 | 90.4% (inactive) |
| COc1ncc(-c2ccc3ncnc(Nc4cccc(Cl)c4)c3c2)cc1NS(=O)(=O)CCN1CCOCC1 | 11.8% (inactive) |
| Cc1ccccc1C(=O)c1ccccc1C(=O)O | 105% (inactive) |
| COc1ccc(N=C2NN=C(c3ccc(F)cc3)CS2)cc1OC | 83.3% (inactive) |
| c1ccc2c(c1)Oc1ccccc1C2C1c2ccccc2Oc2ccccc21 | 99.4% (inactive) |
| O=C(Nc1ccc(F)cc1)c1cc([N+](=O)[O-])ccc1O | 72.2% (inactive) |
| O=C(CN1CCOCC1)Nc1ccc(-c2nc3ccccc3s2)cc1 | 108% (inactive) |
| CCN(Cc1ccc(CN(CC)C(=O)C(Br)Br)cc1)C(=O)C(Br)Br | 22.3% (inactive) |
| CC(=O)Nc1ccc(S(=O)(=O)NC(CCC(=O)Nc2ccc(Cl)cc2)C(=O)O)cc1 (stereo not given) | 85.2% (inactive) |
| OC1CC2c3ccccc3C1c1ccccc12 (stereo not given) | 107% (inactive) |
| COc1ccc(NC(=O)CSc2nc3ccccc3c(=O)n2Cc2cc(OC)c(OC)c(OC)c2)cc1 | 101% (inactive) |
| CCNCc1ccncc1 | 95.6% (inactive) |

From PubChem BioAssay (NCI)
